The results in this text go back to PubChem BioAssay AID1159606 (Sanford-Burnham Center for Chemical Genomics, 2016).

By inhibition is commonly meant the drop in the measured response relative to a control, in per cent.

In all, about 360,000 compounds went through this assay and about 7,300 (2%) were called active. Cut-off read from the data, not from the text of the source: active = inhibition above about 50%; inactive = the rest. For the sample, actives were picked, then their nearest neighbours and some compounds at random.

This test is described as follows: blockers of TWEAK-induced Fn14 reporter activity – luciferase reporter cells, uHTS, primary screen (AID 1159606). The settings on record: TWEAK-stimulated Fn14 reporter cells, luciferase luminescence, 8 h; at 10 µM; hits give high values. (Reporter assays use an easily measured gene product as a stand-in for the process of interest.)
Regarding `O=c1cc(N2CCCCC2)c(-c2ccccc2)nn1Cc1cccc(F)c1`, the inhibition was -1.41% (inactive).
For `COc1ccc(C2NC(=S)NC3=C2CCc2ccccc23)cc1OC` (configuration not stated), the inhibition was 9.33% (inactive).
As for `S=C(c1ccc(-c2ccccc2)o1)N1CCCCC1`, the inhibition is -8.48% (inactive).
With `CCSc1nsc(NC(=O)Nc2cccc(C(C)=O)c2)n1` the figure was 87.9% (active); with `O=C(NCc1ccccc1)[C@@H]1CSC2c3ccccc3C(=O)N21` (some centres not stated), 8.08% (inactive).
Take `CCCCn1nnnc1C(c1cc2ccccc2o1)N(C)Cc1ccc(Cl)c(Cl)c1` (configuration not stated): the inhibition was -0.38% (inactive).
For `CCCc1nc(NCc2ccc3c(c2)OCO3)c2nnn(Cc3ccccc3Cl)c2n1`, the inhibition was -10.6% (inactive).
Consider `NC(=NC(=O)c1ccccc1)N1CCOCC1`, for which the inhibition was -6.39% (inactive).
In the case of `Nc1[nH]c(C(=O)c2ccccc2)c(-c2ccncc2)c1C(=O)NCc1cccc2ccccc12`, the inhibition is 36% (inactive).
In the case of `CCOC(=O)CSc1nnc(NC(=O)c2cccc(S(=O)(=O)N3CCCCC3)c2)s1`, the inhibition is 41.9% (inactive).
With `Cc1nn(Cc2ccc(F)cc2)c(C)c1NC(=O)c1noc2c1CCc1ccccc1-2`, the inhibition is 60.1% (active).
As for `COCCNC(=S)N1CCC(NC(=O)C23CC4CC(CC(C4)C2)C3)CC1`, the inhibition is 15.9% (inactive).
On to `Cc1cccc(N=C2SC(C)CN2C(=O)CN2C(=O)NC3(CCCC3)C2=O)c1` (configuration not stated), for which the inhibition was 5.82% (inactive).
`CCOC(=O)C(C)n1nc(-c2ccccc2)c2ccccc2c1=O` (configuration not stated): the inhibition was 7.15% (inactive).
Next, `Cc1ccc(OCC(=O)c2cc(C)n(Cc3ccco3)c2C)c([N+](=O)[O-])n1`: 42.9% (inactive).
As to `CC(=NCc1ccco1)c1c(C(F)(F)F)[nH]n(-c2nc3ccccc3s2)c1=O`, the inhibition is 75.8% (active).
As to `Cc1ccc(F)cc1S(=O)(=O)Nc1cccc(C(=O)N2CCCC(C(N)=O)C2)c1` (configuration not stated), the inhibition is -7.05% (inactive).
Consider `Cc1ccc(N2CCN(c3ccc(C)cc3)C2c2ccccn2)cc1`, for which the inhibition was -16.7% (inactive).
With `CC(C(=O)NCC1CCCCC1)N(C)Cc1cccc(Cl)c1` (configuration not stated) the figure was -0.37% (inactive); with `O=C(OC1CCOC1=O)c1cccc(S(=O)(=O)Nc2ccc(F)cc2)c1` (configuration not stated), 2.12% (inactive); with `c1ccc(-c2cc3c(NCC4COc5ccccc5O4)ncnc3s2)cc1` (configuration not stated), 77.3% (active).
On to `O=C(NCCc1ccccn1)c1cc(C(=O)C2CCCCC2)c[nH]1`, for which the inhibition was 4.9% (inactive).
For `CCOc1ccc(S(=O)(=O)Nc2cccc(C(=O)NCC3(N4CCCCC4)CCCCC3)c2)cc1`, the inhibition is -1.13% (inactive).
With `COc1ccc(Br)c2c1C(=O)CC2` the figure was 22.5% (inactive); with `CNS(=O)(=O)c1cccc(C(=O)NCC2CCCCC2)c1`, -15.5% (inactive).
In the case of `CC(C)NC(=O)c1ccccc1S(=O)c1ccccc1C#N` (configuration not stated), the inhibition is 3.58% (inactive).
On to `Cc1ccc(-n2cc3ccc([N+](=O)[O-])cc3n2)cc1`, for which the inhibition was 39.8% (inactive).
As to `Cc1cccc(NC(=O)/C=C/c2ccc3c(c2)OCO3)n1`, the inhibition is 23.5% (inactive).
With `CCOC(=O)C(NS(=O)(=O)c1ccc(C)cc1)(C(F)(F)F)P(=O)(OCC(C)C)OCC(C)C` (configuration not stated), the inhibition was 56.7% (active).
With `CCN(CC)S(=O)(=O)c1ccc(C(=O)N2CCN(C3=NS(=O)(=O)c4ccccc43)CC2)cc1` the figure was -0.95% (inactive); with `COc1ccc(C(=O)NCC[N+](C)(C)C)cc1`, 7.64% (inactive).
Next, `CSc1nc(-c2ccccc2)nc(C(Cl)Cl)n1`: 65.2% (active); `FC(F)(F)Oc1ccccc1C(c1nnnn1C1CCCCC1)N1CCN(C/C=C/c2ccccc2)CC1` (configuration not stated): 24.4% (inactive); `CC1(C)CC(=O)C2=C(C1)N=C1SCCC(=O)N1C2c1ccc(C(F)(F)F)cc1` (configuration not stated): 1.88% (inactive).
On to `Cc1cc2nc(-c3ccc(NC(=O)c4cccnc4)cc3)oc2cc1C`, for which the inhibition is 52.2% (active).
Take `CSC1=NN(c2ccccc2)CN(c2ccccc2)N1C`: the inhibition was 11.5% (inactive).
On to `CCN(CC(=O)NC1CCS(=O)(=O)C1)c1nc(-c2cccnc2)nc2ccccc12` (configuration not stated), for which the inhibition was 0.56% (inactive).
For `Nc1nnc(SCC(=O)Nc2ccc3nc(SCC(=O)Nc4ccccc4)sc3c2)s1`, the inhibition was 86.4% (active).
With `O=C(CCc1ccccc1)Nc1nn[nH]n1` the figure was -6.61% (inactive); with `O=C(Nc1ccc2c(c1)OCCO2)C1c2ccccc2OCC(=O)N1Cc1ccccn1` (configuration not stated), -0.53% (inactive).
As to `CCNc1nc(SCCOc2ccccc2)nc(N(C)C)n1`, the inhibition was -28.5% (inactive).
`CC(C)c1ccccc1OCC(O)CN(CC(O)COc1cccc2ccccc12)C(C)C` (configuration not stated): the inhibition is -15% (inactive).
With `N#Cc1ccccc1CN1C(=O)S/C(=C/c2cccn2-c2cccc(C(=O)O)c2)C1=O`, the inhibition was 0.32% (inactive).
On to `CCCS(=O)(=O)Nc1ccc(-c2cn3c(n2)SCC3)cc1`, for which the inhibition is -17.6% (inactive).
Regarding `CCc1ccccc1NC(=O)/C(=C/c1ccccc1)c1ccccc1`, the inhibition was -19.8% (inactive).
Turning to `CC(=O)c1cccc(-c2cnc3c(NC=O)cc(-c4ccccc4Oc4ccccc4)cn23)c1`, the inhibition is 55.7% (active).
With `CCCCN1C(=O)C(CC(=O)NCc2cccs2)CC(C(=O)N2CCCCCC2)=C1C` (configuration not stated), the inhibition is -6.58% (inactive).
In the case of `Cc1noc(C)c1C(=O)N(CC(=O)NC1CCCC1)Cc1ccccc1F`, the inhibition is -13.7% (inactive).
`CCN1/C(=C\c2ccc3ccccc3[n+]2CC)Sc2cc(C)ccc21`: the inhibition is 57.2% (active).
Next, `O=C(COC(=O)c1ccc(NS(=O)(=O)c2cccs2)cc1O)Nc1ccc(F)cc1`: 1.2% (inactive); `CS(=O)(=O)N(CC(=O)N/N=C/c1ccccn1)c1ccc(Oc2ccccc2)cc1`: 4.09% (inactive).
As to `O=C1NC[C@H](CCCCN2C[C@H](Cc3ccc(O)cc3)N(CC3CCCCC3)C(=O)C2=O)N(CCc2ccccc2)C1=O`, the inhibition was 2.86% (inactive).
As to `CC(=O)c1c(C)n(-c2ccc(C)cc2)c2ccc(O)cc12`, the inhibition was 15.6% (inactive).
Next, `CCN(CC)C(=O)[C@H]1C[C@H](CC(=O)NCC23CC4CC(CC(C4)C2)C3)C(=O)N2CCc3c([nH]c4cc(CCC(=O)N(C)C)ccc34)[C@]12C`: 6.21% (inactive).
As to `O=C(CCCCCn1c(=S)[nH]c2cc3c(cc2c1=O)OCO3)N1CCN(c2ccc(F)cc2)CC1`, the inhibition is -18.2% (inactive).
Take `CN(C(=O)c1ccccn1)c1nnc(-c2ccccn2)s1`: the inhibition is -1.91% (inactive).
Regarding `CC(=O)c1cnn(-c2cc(Oc3ccc(F)cc3)ncn2)c1C`, the inhibition is 8.07% (inactive).
As for `Cc1ccc(OCCCC(=O)Nc2ccc3c(c2)OCCO3)cc1`, the inhibition is 63.9% (active).
Next, `COc1ccc(CCNC(=O)COC(=O)Cc2cc(OC)c(OC)c(OC)c2)cc1`: -9.86% (inactive); `C=CCC[C@H](CCCCC)OC(=O)/C=C/[C@H](O)[C@@H](O)C[C@@H](O)CC=C`: 2.69% (inactive); `CCOc1ncccc1C(=O)Nc1ccc(S(=O)(=O)Nc2nc(C)cc(C)n2)cc1`: -19.9% (inactive).
As to `CC(C)(C)c1cc(NC(=O)NN2CCOCC2)nn1-c1c(Cl)cc(Cl)cc1Cl`, the inhibition was 4.79% (inactive).
Turning to `CNC(=S)N/N=C/c1ccc(N2CCOCC2)s1`, the inhibition is 7.48% (inactive).
Next, `O=C(COC(=O)c1ccco1)Nc1ccc(Cl)cn1`: -3.57% (inactive).
For `CC(=O)Nc1cccc(C(=O)OCC(=O)c2ccc3c(c2)OCO3)c1`, the inhibition was 81.9% (active).
On to `CCCCC[C@H](C)N1C[C@@H](COCc2ccccc2)Oc2cc(N3CC[C@@H](N(C)C)C3)ccc2S1(=O)=O`, for which the inhibition is -25% (inactive).
With `O=C(Nc1ccc(Cl)cc1)Nc1ccc(C(=O)N2CCOCC2)cc1` the figure was 79% (active); with `COc1ccc(OC)c(C(=O)c2coc3ccc(O)c(CN4CCOCC4)c23)c1`, 28.4% (inactive); with `Cc1c(NC(=O)c2coc(=O)c(Br)c2)c(=O)n(-c2ccccc2)n1C`, 65.9% (active).
Take `Cc1nc(N2CCOCC2)c2c(C)c(C(=O)Nc3ccc(C(F)(F)F)cc3)sc2n1`: the inhibition was -3.25% (inactive).
Turning to `COc1ccc(C(=O)N2CCCCC2c2cc(C(=O)Nc3ccccc3)no2)cc1` (configuration not stated), the inhibition is -7.61% (inactive).
As for `COCCNC(=O)c1ccccc1-c1nc(-c2ccccc2Cl)no1`, the inhibition was -18.8% (inactive).
Turning to `Cc1cccc(NC(=S)NCCc2ccc(Cl)cc2)c1C`, the inhibition is 72% (active).
With `O=C1c2ccccc2C(c2nc3ccccc3[nH]2)N1c1ccccc1` (configuration not stated), the inhibition is 20.9% (inactive).
For the compound `CNC(=O)C1CCN(S(=O)(=O)c2c(C)noc2/C=C/c2cccc(C)c2)CC1`, the inhibition is -21.5% (inactive).
As for `CN(c1ccccc1)S(=O)(=O)c1cc(C(=O)N2CCN(c3ncccn3)CC2)ccc1Cl`, the inhibition was -62.5% (inactive).
For the compound `CC1(C)CC(=O)c2cnc3nc4ccccc4n3c2C1`, the inhibition is 6.24% (inactive).
With `COc1ccc(C(=O)Nc2cc(S(=O)(=O)N3CCCC3)ccc2Cl)cc1`, the inhibition is -16% (inactive).
In the case of `COc1ccc([C@H]2CC(=O)C[C@@H](CCn3cc(CC4CCCC4)nn3)O2)cc1`, the inhibition is 7.34% (inactive).
For `Cc1nc(Nc2ccc3c(c2)OCCO3)c2nnn(Cc3ccccc3Cl)c2n1`, the inhibition is 94.4% (active).
On to `COc1ccc2c(c1)CC[C@@H]1[C@@H]2CC[C@]2(C)C(=O)CC[C@@H]12`, for which the inhibition was -3.91% (inactive).
With `CC1(C)O[C@@H]2CC3C4C[C@H](F)C5=CC(=O)C=CC5(C)C4C(O)CC3(C)[C@]2(C(=O)CO)O1` (some centres not stated) the figure was -4.61% (inactive); with `O=C(NN=Cc1ccc2c(c1)CCC2)c1ccccc1O`, -39.1% (inactive); with `Cc1cc2c(cc1S(=O)(=O)NCc1ccc(Cl)cc1)OCC(=O)N2`, -8.95% (inactive).
`Cc1ccc2oc(=O)c3cnn(CC(=O)N4CCCCCC4)c3c2c1`: the inhibition was -7.9% (inactive).
Regarding `O=C(/C=C/Sc1ncn[nH]1)c1ccc(Cl)cc1`, the inhibition was 46.2% (inactive).
Consider `CCc1ccccc1NC(=O)c1cc(-c2ccc3c(c2)OCO3)on1`, for which the inhibition is -6.05% (inactive).
